Only some compounds are listed: those with a hit (about 7.2% of all), similar ones and a draw of the others.
Mot1-301 SUMO: yeast Mot1-301 growth rescue at high temperature, primary screen, SUMOylation pathway inhibitor project, S. cerevisiae, ATP luminescence, 38.5C; S. cerevisiae Mot1-301 growth rescue; percent above DMSO median, 100 means doubled; growth rescue, % at 18.8 µM; 1% of 320,000 active;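 active = every valid replicate shows activation above 250% relative to neutral control wells; inactive = the rest, any valid replicate at or below 250%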;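 note: OY570 slx delta 5 strain wells were the positive control but not used for scaling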
AHR act: AHR activators, primary screen, cell-based, luminescence, luciferase reporter, human; Aryl hydrocarbon receptor (Homo sapiens), P35869; AHR-responsive luciferase reporter cells; activation, % at 5 µM; 2.5% of 320,000 active; in the data active = activation above about 47%;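 note: 0% = vehicle wells and 100% = reference agonist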
Efflux pump inh: inhibitors of Candida efflux pumps in yeast, primary screen, S. cerevisiae, Nile Red, multiplex; S. cerevisiae Candida pump triplex; inhibition, % at 10 µM; 0.44% of 330,000 active; AID 485275, 2010;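 active = plate passing quality check with inhibition over a set limit, or well fluorescence over plate mean plus 4 SD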;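 note: Nile Red retained in pooled yeast measured as flow cytometry median fluorescence; 0% = buffer negative control and 100% = Enniatin B positive control; higher means more Nile Red kept so more efflux inhibition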
VLA-4 inh: inhibition in human VLA-4 binding assay, primary screen, VLA-4 allosteric modulator project, MLPCN library, flow cytometry, VLA-4 expressing cells | 0.2% of 330,000 active | inhibition, % (about 7 µM as worked out from the volumes in the protocol) | ligand binding flow cytometry; in the data active = inhibition above about 50%
A1 inh: caspase 3/7 activation in MEF A1-2A-BIM cells, primary screen, A1 inhibitor project, cell-based, luminescence, HTS; caspase activation, % (concentration not given with the values); AID 2462, 2010; 0.066% of 330,000 active; Caspase-Glo 3/7 luminescence, 3 h; percent of clofoctol response, vehicle zero;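 active = over half of replicate activation scores above 10%, or exactly half above 10 with the replicate mean above 10; inconclusive = replicate mean below 10 yet half the replicates above 10; inactive = over half of replicates below 10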
ALR inh: inhibitors of human ALR sulfhydryl oxidase, primary screen, biochemical, H2O2 detection, HRP-luminol luminescence, single point | FAD-linked sulfhydryl oxidase ALR (Homo sapiens), P55789 | purified ALR, DTT oxidation | inhibition, % (no concentration beside the values) | 3.8% of 290,000 active | AID 485317, 2010;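 active = mean replicate inhibition above about 79%, with every replicate also reaching it, limit read from the data; inconclusive = only one of the two criteria met; inactive = mean below limit and not every replicate reaching it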
* = called active by the depositor; u = inconclusive; x = no result given.

SMILES	Mot1-301 SUMO	AHR act	Efflux pump inh	VLA-4 inh	A1 inh	ALR inh
CC1(N(O)C=C2C=CC(=O)C=C2)CCCCC1=O (stereo not drawn)	-17.9	2.3	0.4	3.7	-0.9	99.2*
O=C(Nc1ncc2c(n1)-c1ccccc1OC2)c1cccc([N+](=O)[O-])c1	21.8	20.4	0.1	-5.5	0.6	11.1
COc1ccc(S(=O)(=O)N(C)c2ccc(C(=O)N3CCCCC3)cc2)cc1OC	158.4	-1.2	0.3	-1.3	-0.3	2.5
COCCn1c(C)cc(C(=O)CSc2ccc(NC(C)=O)cc2)c1C	-15.7	-12.3	-0.2	-10.0	-0.2	98.3*
CCCNC(=O)c1ccc(N2CCC3(CC2)CC(c2cccc(Br)c2)=NO3)c(NC(=O)c2cccc(C)c2)c1	26.7	-6.3	x	x	0.1	-8.5
COc1cccc(/C=N/n2c(-c3n[nH]c4c3CCC4)n[nH]c2=S)c1O	-4.8	24.1	0.3	4.0	-0.1	97.0*
COc1cc(NC(=O)Nc2cccc(C(C)=O)c2)cc(OC)c1OC	8.1	4.4	-0.1	-20.0	-0.6	98.4*
Cc1onc(-c2c(F)cccc2Cl)c1C(=O)Nc1ccc(Cl)c(S(=O)(=O)N(C)C)c1	-3.1	19.5	1.1	-0.7	-0.9	6.6
COc1ccc(NC2CCCN(C(=O)CSc3ccccn3)C2)cc1OC (stereo not drawn)	40.6	3.7	-0.2	4.4	-0.1	98.9*
O=C(C1CCCN(S(=O)(=O)c2ccc(F)cc2)C1)N1CCCCCC1 (stereo not drawn)	8.0	-1.6	0.0	2.5	-0.3	-3.4
O=C(Nc1ccccc1)c1sc(Cl)nc1-c1ccccc1	-10.0	4.4	0.2	-8.0	0.1	94.2*
O=C(NCC1CCCN(Cc2ccc3nonc3c2)C1)c1ccc(F)cc1 (stereo not drawn)	7.8	5.2	0.1	4.8	-1.1	-8.2
O=C(NCCc1ccc(Cl)cc1Cl)c1cccnc1	11.0	5.5	0.1	-17.9	0.1	-7.8
CCn1c(=O)cc(SCC(=O)NCc2ccccn2)c2ccccc21	-6.4	2.1	0.0	6.1	0.1	97.9*
CCCn1c(-c2cccc(F)c2)nc2c1c(=O)[nH]c(=O)n2Cc1ccccc1	-4.3	-0.1	0.0	-2.0	0.5	-33.8
Cc1ccc(-c2csc(NC(=S)NC(=O)c3cccs3)n2)cc1	3.1	1.1	0.1	19.0	0.3	-1.2
CCCC1=[N+](CC(=O)c2ccccc2)CCn2c(C)ccc21	52.4	49.5*	0.1	18.6	0.0	-7.1
CCN(CC)c1ccc(NS(=O)(=O)c2cn(C)c(=O)n(C)c2=O)c(C)c1	5.9	0.8	-0.1	-9.4	-0.2	98.9*
N#CC1=C(N)N(c2ccccc2)C(c2ccco2)C1(C#N)C#N (stereo not drawn)	-11.0	8.8	0.1	7.9	-0.1	93.7*
O=C(NCc1ccc2c(c1)OCO2)C(=O)NCC1OCCN1S(=O)(=O)c1ccc(Cl)cc1 (stereo not drawn)	0.1	1.8	0.1	16.9	0.7	-5.0
Cc1cc(=O)[nH]c(SCC(=O)OCc2ccccc2)c1C#N	6.4	2.5	0.0	6.7	0.0	-24.7
COc1ccc(/C=N/NC(=O)CCn2c3ccccc3c3ccccc32)cc1OC	-4.8	68.5*	0.0	1.9	-1.2	-5.4
O=C(CCl)Nc1cc(-c2ccccc2)nn1-c1ccccc1	17.7	2.0	0.1	-46.5	-0.1	97.7*
CC1(C)N=c2ccc([N+](=O)[O-])c(N)c2=[N+]1[O-]	-2.4	2.0	0.0	3.8	-0.6	-21.2
CN(CCn1ccnc1)Cc1cn(-c2ccccc2)nc1-c1ccc2c(c1)OCO2	2.3	54.5*	0.2	9.5	-0.1	x
SMILES	Mot1-301 SUMO	AHR act	Efflux pump inh	VLA-4 inh	A1 inh	ALR inh
CC(=O)n1cc([C@@H]2C=C(C(=O)NCc3ccccc3)O[C@H](OCc3ccc(CO)cc3)C2)c2ccccc21	1.0	66.3*	0.1	-7.9	-0.9	x
Cc1ccc(CNC(=O)CS(=O)(=O)Cc2nc(-c3ccccc3F)oc2C)cc1	-8.2	2.0	0.1	7.3	-0.6	-9.8
N#CC(C#N)=C1NC2(CCCC2)Cc2ccccc21	9.4	0.0	2.5	15.3	-0.1	-3.3
Cc1ccc(-n2c(C)cc(C3=NNC(=NC4CC4)SC3)c2C)cc1C	-2.0	50.8*	0.1	-12.8	-3.9	-0.1
c1cc2c(cc1-c1csc(NNC3=NCCCCC3)n1)OCCO2	2.1	6.2	0.2	4.8	-0.4	98.5*
O=C(NNc1c(F)c(F)cc(F)c1F)c1ccc(Cl)nc1	12.3	0.7	-0.1	-5.1	-0.2	96.3*
c1cc(CNc2ccc3c(c2)OCCO3)ccn1	-16.8	16.0	-0.1	5.7	-0.4	54.6
Cc1cc(C)c2c(=O)n(-c3ccccc3)[nH]c2n1	17.2	29.5	0.1	-8.6	-0.7	98.5*
CC(CCN1CCN=C1Nc1ccccc1)c1ccccc1 (stereo not drawn)	-11.2	2.5	0.1	-3.7	0.0	-1.9
COc1ccc(NC(=O)N2CCCc3ccccc32)cc1	-14.4	4.4	0.0	8.5	x	-12.2
Cc1cc(C)cc(-n2nnc(C(=O)NCc3ccccc3Cl)c2N)c1	-17.5	-1.5	0.0	0.8	1.0	-5.8
O=C(c1ccc(Br)o1)N1CCN=C1SCc1cccnc1	-6.4	4.4	0.1	32.8	-0.1	99.7*
O=C/C(=C\Nc1ccc(Br)cc1)c1nc2ccccc2o1	169.8	49.0*	0.1	-9.9	-0.4	-1.7
Cc1cc(C)c(C#N)c(SCC(=O)Nc2ccc(S(=O)(=O)Nc3onc(C)c3C)cc2)n1	187.2	-1.2	0.0	-0.4	0.9	96.2*
Cc1oc(-c2ccccc2F)nc1CS(=O)CC(=O)NCc1ccc(F)cc1 (stereo not drawn)	179.8	0.9	0.1	-1.6	0.4	98.6*
Cc1[nH]c(C)c(S(=O)(=O)NCc2ccc(N(C)C)cc2)c1C(=O)N1CCCC1	1.2	9.5	-0.2	13.3	0.1	98.2*
O=C(c1ccco1)N1CCN(c2ncnc3c(-c4ccc(Cl)cc4)nsc23)CC1	-11.4	57.7*	0.4	6.3	0.5	-19.5
CC(C)OCCCNC(=O)C1CCC(=O)N1C(C)C (stereo not drawn)	89.3	-0.4	-0.1	-6.3	0.4	-6.8

From PubChem BioAssay
